Pol beta inh – DNA polymerase beta (human) inhibition | P06746 | Pol beta primer extension/strand displacement, fluorescence kinetic | Potency, µM (titrated, usually from 114 µM), without a hit: at the highest dose activity change, negative = inhibition, usual class: inhibitors | actives 1.3% (n = 340,000) | AID 485314; further: on the % scale 0 is the no-effect control and ±100 the full control effect
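Kinetic readout of DNA synthesis with strand displacement by Pol beta. Compound and 10 nM enzyme sit 15 min at room temperature; 50 nM substrate starts the reaction, read immediately and at 10 min.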
Pol eta inh – DNA polymerase eta (human) inhibition. AID 588591. recombinant Pol eta, fluorescent DNA replication assay. Potency, µM (series often up to 114 µM), for inactives: top-dose activity change, negative = inhibition, most hits filed as inhibitors. actives 1.2% (n = 390,000). Q9Y253; further: on the % scale 0 is the no-effect control and ±100 the full control effect
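Fluorescent replication assay: 50 nM final substrate added after a 15 min room-temperature compound preincubation with 10 nM enzyme. Signal taken at 0 min and again at 10 min.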
FEN1 inh – blocks human flap endonuclease 1. actives 0.35% (n = 390,000). P39748. AID 588795. Recombinant FEN1 flap cleavage, fluorescence, 15 min. Potency, µM (top dose mostly 114 µM), for inactives: top-dose activity change, negative = inhibition, hits mostly inhibitors; further: on the % scale 0 is the no-effect control and ±100 the full control effect; nearly all actives have a fitted effect of over 65% in size
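With each library titrated from low to high concentration, compounds met 10 nM FEN1 for 15 min at room temperature before 50 nM substrate was added; readings at 0 and 15 min fed four-parameter Hill curve fits.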
POLI inh – blocks human DNA polymerase iota activity | Pol iota fluorescent replication assay, 10 min | Potency, µM (highest dose often 115 µM), for inactives: at the top dose activity, negative = inhibition, hits mostly inhibitors | actives 1% (n = 390,000)
Target sequence (Q9UNA4 whole entry, looked up): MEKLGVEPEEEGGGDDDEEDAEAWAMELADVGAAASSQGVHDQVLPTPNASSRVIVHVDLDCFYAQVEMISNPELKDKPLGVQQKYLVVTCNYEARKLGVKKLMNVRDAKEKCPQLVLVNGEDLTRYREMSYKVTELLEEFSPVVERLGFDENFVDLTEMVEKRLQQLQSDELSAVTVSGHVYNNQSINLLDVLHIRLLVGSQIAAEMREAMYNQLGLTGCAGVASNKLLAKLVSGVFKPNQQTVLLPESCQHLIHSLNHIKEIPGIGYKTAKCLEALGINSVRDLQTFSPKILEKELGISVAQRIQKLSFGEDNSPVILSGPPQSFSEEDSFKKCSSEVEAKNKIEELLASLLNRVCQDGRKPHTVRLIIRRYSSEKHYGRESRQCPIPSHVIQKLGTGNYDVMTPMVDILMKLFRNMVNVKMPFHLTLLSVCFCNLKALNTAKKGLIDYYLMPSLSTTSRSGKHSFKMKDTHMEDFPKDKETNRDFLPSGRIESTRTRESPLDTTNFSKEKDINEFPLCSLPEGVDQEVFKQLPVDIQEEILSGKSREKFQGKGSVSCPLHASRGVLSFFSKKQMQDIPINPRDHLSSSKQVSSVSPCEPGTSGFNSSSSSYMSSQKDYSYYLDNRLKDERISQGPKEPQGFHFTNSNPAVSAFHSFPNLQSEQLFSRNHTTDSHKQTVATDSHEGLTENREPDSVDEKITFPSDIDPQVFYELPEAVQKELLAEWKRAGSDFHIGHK
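Fluorescent replication assay read twice, at 0 min and 10 min after adding 50 nM (final) substrate. Enzyme (10 nM) and compounds were first incubated 15 min at room temperature; enzyme-free buffer wells were negative controls.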
POLK inh – DNA polymerase kappa (human) inhibition. Q9UBT6. AID 588579. Potency, µM (series often up to 107 µM), for the others: top-dose activity, negative = inhibition, most hits filed as inhibitors. purified Pol kappa, fluorescent DNA synthesis assay, 10 min. actives 0.53% (n = 400,000); further: on the % scale 0 is the no-effect control and ±100 the full control effect
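First, compounds were pin-transferred onto 10 nM Pol kappa. After 15 min at room temperature, substrate was added to 50 nM final. Fluorescence was then measured kinetically at 0 and 10 min.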
PGK inhibitor – T. brucei PGK inhibition. PGK/GAPDH coupled, Kinase-Glo luminescence, 60 min. AID 602233. actives 0.043% (n = 380,000). Potency, µM (titrated, usually from 57.5 µM), for the others: at the highest dose activity change, negative = inhibition, hits mostly inhibitors. P07378; further: on the % scale 0 is the no-effect control and ±100 the full control effect; nearly all actives have a fitted effect of over 60% in size
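Recombinant glycosomal PGK reaction used 1,3-bisphosphoglycerate generated in-well by GAPDH (100nM final) in 100mM TEA pH 7.6, 5mM MgCl2, 0.01% Tween-20. After 60 minutes at room temperature, ATP was read by Kinase-Glo Plus luminescence end-point.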
Starred values were filed as active, the others as inactive; i = inactive; ? = inconclusive; . = no result shown; ! = not active in a repeat; [ ] = another dose, or the depositor's remark. The list is not random: actives were taken first. Their share in the collection is about 2.4%. The call rests on the fitted dose curve; in most records, active means well fitted curve in the direction sought with a large enough effect; inconclusive means small, poorly fitted or top-dose-only effect, or another doubt; inactive means no such curve, though single readings can be large; an effect the other way counts as inactive or inconclusive. Potency means the concentration at half of the fitted maximal effect.

SMILES	Pol beta inh	Pol eta inh	FEN1 inh	POLI inh	POLK inh	PGK inhibitor
Cc1ccc2oc(=O)c(/C=C(\O)c3ccco3)nc2c1	29%	-23%	9%	46%	-9%	i
CC(=O)NC(Cc1c(F)c(F)c(F)c(F)c1F)C(=O)NCC(N)C(=O)c1ccccc1 (configuration not stated)	.	.	-2%	-7%	5%	.
COc1cc2sc3ccc(-c4ccc5[nH]ccc5c4)cc3c(=O)c2cc1OC	.	-6%	-16%	79µM*	-44%	-6%
Cc1cc(C(=O)O)ccc1-c1ccc(/C=C2\NC(=O)N(Cc3ccccc3Cl)C2=O)o1	14µM*	4.5µM*	?	5.6µM*	22µM*	?
O=S(=O)(c1ccc(Cl)cc1)c1nc(-c2ccco2)oc1SCc1ccc(F)cc1	8%	5%	5%	-28%	-5%	-5%
COc1cc(/C=N/NC(=O)c2ccc3nc[nH]c3c2)cc(OC)c1OC	7.1µM*	?	-9%	16µM*	?	-1%
CCCCN1CC(O)=C(c2nc(-c3ccc(Br)cc3)cs2)C1=N	5µM*	?	13%	14%	1%	10%
CCOC(=O)Cc1csc(SC(C)C(=O)Nc2ccc(NC(C)=O)cc2)n1 (configuration not stated)	89µM*	-19%	-1%	2%	0%	2%
Cc1nc2nc(C)c(CCC(=O)NCCCN3CCN(c4cccc(Cl)c4)CC3)c(C)n2n1	15%	-6%	11%	32µM*!	3%	-2%
O=C(CNC(=O)C1CCCCC1)OCC(=O)c1ccc(-c2ccccc2)cc1	.	.	-1%	40%	-17%	.
COc1ccc(CNC(=O)c2sc3nc4n(c(=O)c3c2C)CCCCC4)cc1	?	-14%	1%	15%	-16%	8%
COc1ccc(-n2c(O)c(/C=N/NS(=O)(=O)c3ccc(C)cc3)c3ccccc3c2=O)cc1OC	?	-16%	-33%	40µM*	-18%	-1%
COC(=O)c1cc2oc3ccccc3c2n1Cc1c(C)cc(C)cc1C	3%	.	-1%	12%	1%	.
COc1ccc(NC(=O)/C(Cl)=C(/Cl)S(=O)(=O)Cc2ccc(C)cc2)cn1	-1%	14µM*	-20%	?	-6%	1%
O=c1cc(O)c2c(=O)n(-c3ccccc3)c3ccccc3c2o1	22µM*	?	2%	6%	-26%	2%
Cc1ccc2nc3sc(C(=O)Nc4c(C)[nH]c(=O)[nH]c4=O)c(N)c3cc2c1	50µM*	?	?	4%	-26%	10%
OCCNC(=S)Nc1ccc2nsnc2c1	1%	-17%	-7%	20µM*	-6%	-5%
CCOc1ccc(NC(=O)NCCCn2c(C)nc3cc(C)c(C)cc32)cc1	-1%	-1%	-3%	-7%	-6%	-2%
COc1ccccc1C(C)NCC(=O)NC(=O)NCc1ccco1 (configuration not stated)	.	?	4%	50µM*	-31%	-5%
CCSc1ncc(Cl)c(C(=O)Nc2sc3c(c2C(=O)OC)CCCC3)n1	.	.	14%	26%	-12%	.
CC(C)(C)OC(=O)NC(NC(=O)OCC1c2ccccc2-c2ccccc21)C(=O)O (configuration not stated)	.	.	.	.	-11%[12 µM]	.
O=C(Nc1ccc2nc3n(c(=O)c2c1)CCCCC3)c1cc([N+](=O)[O-])ccc1F	-21%	?	16%	10%	17%	i
COc1ccc(-c2cc(=O)oc3cc(OC(C)C(=O)O)ccc23)cc1 (configuration not stated)	20%	1%	-8%	-7%	3%	-5%
CCC(=O)N(CCC(c1ccccc1)c1ccco1)Cc1cccs1 (configuration not stated)	7%	-23%	16%	1%	-9%	-10%
COc1cccc(CNC(=O)Cc2ccc(NC(=O)C3=C(C)OCCS3)cc2)c1	22µM*	?	-9%	?	?	-5%

Screens from PubChem BioAssay.
